Experimental data published in PubChem BioAssay AID686978 (National Center for Advancing Translational Sciences (NCATS), 2013).
Among all 420,000 compounds or so, about 64,000 (15%) were called active. Not shown: some 27% with an inconclusive outcome. Only a sample is shown. A number with no mark means an inactive call. Calls follow the shape of the dose curve; as a rule, active = well fitted inhibition curve with a large enough effect; inconclusive = small, poorly fitted or top-dose-only effect; inactive = flat fitted curve, though single readings scatter.

Experiment: qHTS for Inhibitors of human tyrosyl-DNA phosphodiesterase 1 (TDP1): qHTS in cells in absence of CPT; also: nearly all actives have a fitted effect of over 55% in size
Conditions: DT40 Tdp1-/- hTDP1 cells, no CPT, ATP luminescence, 48 h; activity change, negative = growth inhibition: at 46.2 µM (top of the series)
In short: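 Chicken DT40 Tdp1-/- cells stably complemented with human TDP1 were seeded at 400 cells/well with DMSO in place of 20 nM camptothecin. After compound pinning, cells grew at least 48 hr at 37 °C; viability read by CellTiter-Glo luminescence.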
% is scaled to controls: 0 for no effect and ±100 for the full control effect; potency is read from the fitted curve at half-maximal effect.

SMILES	activity change, negative = growth inhibition	Potency
O=c1c(-c2cccc(Cl)c2)c[nH]n1-c1ccccc1	–	16.4 µM (active)
CN(C)c1ccc(/C=C/c2sc3ccccc3[n+]2CCCCBr)cc1	–	0.316 µM (active)
Cc1ccc(OCCNC(=O)CN2C(=O)NC3(CCCC3)C2=O)cc1	-13.8%	–
O=Cc1ccc(Oc2cccc(C(F)(F)F)c2)nc1	-4.01%	–
Cc1nc2nc(CSc3nc4ccccc4s3)cc(=O)n2[nH]1	-12%	–
Cc1nn(-c2ncccn2)c2c1C(=O)CC(C)(C)C2Br (stereo not given)	–	20.6 µM (active)
Cn1cc(CN2CCCCC2c2ccccn2)c(-c2ccc3c(c2)OCCO3)n1 (stereo not given)	-11.7%	–
Cc1c(C(=O)NCC2CCCN(C)C2)cnn1-c1nccc(-c2ccco2)n1 (stereo not given)	-0.77%	–
CC(C)=CCN1CCN(CCCc2ccccc2)CC1CCO (stereo not given)	2.17%	–
O=S(=O)(Oc1ccccc1C(=S)N1CCOCC1)c1ccc(Cl)cc1	-24.6%	–
Nc1c(N(CCCO)C(=O)C2CCCC2)c(=O)[nH]c(=O)n1Cc1ccccc1	13.1%	–
COC(=O)c1ccc(NC(=O)c2cccc3c2C(=O)N(C2CCCCC2)C3)cc1	-3.73%	–
CCCC(=O)NC(C)C(c1cccs1)N1CCN(c2ccccc2)CC1 (stereo not given)	-22.2%	–
Cc1nc(NC(=O)C23CCC(C)(C(=O)O2)C3(C)C)sc1C (stereo not given)	-3.52%	–
CC(Oc1ccccc1)C(=O)Nc1oc(-c2ccco2)c(-c2ccco2)c1C#N (stereo not given)	-2.75%	–
COc1ccc(-c2onc(C)c2C)cc1S(=O)(=O)NCc1cccs1	–	18.4 µM (active)
O=C(CSc1nnc(Cc2ccccc2)n1-c1ccccc1)N1CCOCC1	-0.859%	–
CCN(CC(=O)NCCc1ccccc1)S(=O)(=O)c1ccc(C)cc1	-8.2%	–
Cc1cc(C(=O)CSc2nc(N)cc(=O)[nH]2)c(C)n1-c1cccc(F)c1	–	4.61 µM (active)
O=[N+]([O-])c1ccc(O)c(/C=N/Nc2ccccc2[N+](=O)[O-])c1	–	18.4 µM (active)
NS(=O)(=O)c1cc2c(cc1Cl)NC(C(Cl)Cl)NS2(=O)=O (stereo not given)	–	inactive
O=C(O)CCC(=O)Nc1ccc(N2CCOCC2)cc1	-10.6%	–
O=C1CCC[C@@H]2CC(N3CCCCC3)C[C@@H]3CCN1[C@H]23 (stereo not given in full)	-9.79%	–
CN1CCN(C(=O)c2ccc(-c3ccc(Br)cc3)o2)CC1	-18.3%	–

SMILES	activity change, negative = growth inhibition	Potency
CCOc1ccc(NC(=O)c2cccc3c2C(=O)N(CC2CCCO2)C3)cc1 (stereo not given)	-27.1%	–
O=C(NNC(=O)c1ccc(-c2ccccc2)cc1)Nc1ccccc1	-14.5%	–
COc1ccc(CCCNC(=O)C2Cc3c(-c4cccc(C(N)=O)c4)ccnc3O2)cc1 (stereo not given)	–	16.4 µM (active)
COc1ccccc1OCc1nnc(SCC(N)=O)n1-c1ccccc1	-2.24%	–
C[C@H](O)[C@@H]1C(=O)N2CCc3ccc(N4CCOCC4)cc3[C@@H]2C[C@@H]1N(C)C(=O)C(C)(C)C	0.412%	–
O=C(NCc1cccs1)C1CCN(S(=O)(=O)c2ccc3c(c2)OCCO3)CC1	-23.7%	–
CCC(C)NC(=O)c1cc(Cl)ccc1OC (stereo not given)	-12.7%	–
Cc1ccn2cc(-c3nonc3C)cc2c1	-17.3%	–
CC(C)N(C(=O)Cn1cc(S(=O)(=O)CC(=O)N2CCOCC2)c2ccccc21)C(C)C	15.3%	–
CCCCC(CCCC)c1ccc(C=Nc2ccc(/C=C/c3ccnc4ccccc34)cc2)cc1	–	11.2 µM (active)
Cc1ccc(S(=O)(=O)n2cnc3ccccc32)c(C)c1	-22.7%	–
CCCn1nc(C(=O)Nc2ccc3nc(C)sc3c2)c2ccccc2c1=O	–	18.4 µM (active)
C=CCn1c(SCc2cc(C(=O)OC)c(C)o2)nnc1-c1ccncc1	-5.22%	–
O=S1(=O)CSCS(=O)(=O)C1	-12.9%	–
COc1cc(C2C(C(=O)OCCC#N)=C(C)NC3=C2S(=O)(=O)c2ccccc23)cc(OC)c1OC (stereo not given)	18.7%	–
CCOC(=O)c1c(N)sc(C(C)=O)c1C	-22.8%	–
CCCOc1ccc(F)cc1-c1cc(C(=O)Nc2ccc(F)c(Cl)c2)[nH]n1	–	16.4 µM (active)
COc1ccccc1CNc1nc2ccc(Cl)cc2n2cnnc12	-14.6%	–
COC(=O)c1sc(C(F)(F)F)c(-c2ccccc2)c1S(=O)(=O)N(C)C	-2.69%	–
NNC(=O)CNC(c1ccccc1)c1cc(Cl)ccc1NC(=O)c1ccccc1 (stereo not given)	-9.24%	–
COc1ccc(NC(C)=O)cc1NC(=O)CN1CCN(c2ccccn2)CC1	-3.85%	–
C[C@H](CO)N1C[C@H](C)[C@@H](CN(C)C(=O)C2CCCCC2)OCc2cnnn2CCCC1=O	-21.8%	–
COC(=O)N/N=C/c1c[n+]([O-])c2ccccc2[n+]1[O-]	–	0.0422 µM (active)
NC(=O)Nc1ccc(C(=O)OCC(=O)NC2CCCc3ccccc32)cc1 (stereo not given)	-9.68%	–

SMILES	activity change, negative = growth inhibition	Potency
Cc1ccc(C(=O)OCC(=O)Nc2ccc(Cl)cn2)cc1S(=O)(=O)N1CCOCC1	-21.3%	–
Cc1ccc(CN(CC(=O)NC2CCCCC2)C(=O)c2csnn2)cc1	-12%	–
C=CCOc1ccccc1NC(=O)CN1C(=O)CNC1=O	-7.28%	–
COc1cccc2c(N/N=C/c3ccco3)cc(C)nc12	4.74%	–
N#CC(C(N)=O)=C1CCC2(CC1)OCCCCO2	6.97%	–
CCCC(=O)Nc1ncnc2c1ncn2[C@@H]1O[C@@H]2OP(=O)(O)OC[C@H]2[C@H]1OC(=O)CCC	-3.54%	–
COc1cc(Cl)c(C)cc1NC(=O)CSc1nnc(CN2CCCC2)o1	21.9%	–
CCn1c(O)c(N=NC2=NC(=O)CS2)c2cc(C)ccc21	-23.4%	–
Cc1ccccc1-n1cc(CNC(=O)C2CCC(=O)N(C3CC3)C2)cn1 (stereo not given)	-13.9%	–
CCOC(=O)CSc1ncc(-c2cccc(Cl)c2)cn1	0.41%	–
Cc1noc(C)c1S(=O)(=O)N(C)C[C@H]1Oc2ccc(NC(=O)C3CCCCC3)cc2C(=O)N([C@H](C)CO)C[C@@H]1C	-13.7%	–
COc1ccc(Cc2nc3ccc(C(=O)N4CCC(N(C)C)C4)cc3o2)cc1 (stereo not given)	9.41%	–
CN(C)c1ccc(/C=C/C=C/c2ccnc3ccccc23)cc1	–	2 µM (active)
Cc1cc(C(C)(C)C)n2nc(C)c(-c3ccccc3)c2n1	-10.7%	–
Cc1cccc2cc3c(N)c(C(=O)N4CCCc5ccccc54)sc3nc12	–	2.59 µM (active)
COc1cc(OC)c2ccc(=O)oc2c1C(CCN1CCN(c2ccccc2)CC1)c1ccc2c(c1)OCO2 (stereo not given)	–	16.4 µM (active)
Cc1nc(-c2ccc(F)cc2)c(CC(=O)Nc2cccc(S(=O)(=O)N3CCOCC3)c2)s1	–	inactive
O=C(Nc1ccccc1)Nc1ccccc1C(=O)NCc1ccco1	-17.1%	–
Fc1ccc(/C=N/n2c(COc3ccccc3)n[nH]c2=S)cc1	-4.74%	–
CC(=O)NCc1ccc(S(=O)(=O)NC2CCN(Cc3ccccc3)CC2)cc1	-25.9%	–
COc1cccc(/C=N\Nc2nncc(-c3ccccc3)n2)c1	-26%	–
CC1CN(c2nc(Nc3ccccc3)nc(N)c2[N+](=O)[O-])CC(C)O1 (stereo not given)	–	14.6 µM (active)
